# Assay results from PubChem BioAssay AID777 (Sanford-Burnham Center for Chemical Genomics, 2007).
# About 19,000 (20%) of roughly 96,000 compounds were called active. Not all results are given here. A number with no mark means an inactive call.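 How the source made its calls: active means blocking of liver enzyme CYP2C9 beyond about 50% at 5 µM (limit read from the data); inactive means the rest.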
# Target: Cytochrome P450 2C9 (Homo sapiens) (UniProt P11712)
# Assay: blockers of cytochrome P450 2C9 activity – biochemical, luminescence, ADME assay, primary screen (AID 777)
# Conditions: CYP2C9 Supersomes, luciferin-H conversion, at 5 µM, hits give high values
# Chain of Cytochrome P450 2C9 (Homo sapiens) (P11712 whole entry, looked up): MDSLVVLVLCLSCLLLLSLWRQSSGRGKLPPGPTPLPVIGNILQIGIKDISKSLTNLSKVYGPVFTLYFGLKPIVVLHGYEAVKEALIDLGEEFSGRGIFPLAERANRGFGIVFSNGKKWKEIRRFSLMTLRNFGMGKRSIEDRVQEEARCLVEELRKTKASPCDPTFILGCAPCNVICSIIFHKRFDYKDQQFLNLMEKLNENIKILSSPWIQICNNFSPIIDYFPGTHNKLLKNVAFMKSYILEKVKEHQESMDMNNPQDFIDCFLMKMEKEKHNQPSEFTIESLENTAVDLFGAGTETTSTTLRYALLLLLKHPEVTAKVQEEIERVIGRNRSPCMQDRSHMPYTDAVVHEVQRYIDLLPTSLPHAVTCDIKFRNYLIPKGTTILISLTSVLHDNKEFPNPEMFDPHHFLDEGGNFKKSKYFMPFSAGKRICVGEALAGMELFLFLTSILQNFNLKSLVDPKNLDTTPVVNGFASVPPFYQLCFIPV
row,SMILES,inhibition
1,Cc1cc(C(F)F)n2nc(C(=O)Nc3ccc(S(=O)(=O)NC45CC6CC(CC(C6)C4)C5)cc3)nc2n1,24.7%
2,Cc1nc(C)c(C(=O)N(c2ccc(C)c(C)c2)C(C(=O)NCc2ccco2)c2ccccc2)s1 (stereo not drawn),46.6%
3,CCOC(=O)NCc1ccc2c(c1)OCO2,10.7%
4,Cc1cc(=O)n2c3c(cccc13)CCC2,-60.9%
5,CC(=O)C1C(c2cccc(Oc3ccccc3)c2)NC(=O)NC1(O)C(F)(F)F (stereo not drawn),0.7%
6,O=C(N1CCOCC1)N(Cc1ccccc1)c1ccccn1,8.5%
7,C/C(=N\c1nc2ccccc2n1C)c1cc(Cl)ccc1O,-7.5%
8,CCC(C(=O)NC1CCCC1)N(C(=O)c1snc(C(N)=O)c1N)c1ccc2c(c1)OCCO2 (stereo not drawn),14.7%
9,CCN1CCN(C(=O)c2cc3cc4ccc(OC)cc4nc3s2)CC1,-5.1%
10,Cc1ccc(CCn2c3c(c4ccccc42)CN(C)CC3)cn1,-27.5%
11,O=C(O)CCC(=O)Nc1ccc(N2CCOCC2)cc1,3.7%
12,O=S1(=O)CCN(Cc2ccccc2Cl)CC1,13.3%
13,CCOc1ccc2c(c1)cc(CN(C(=O)CC)C1CCCCC1)c1nnnn12,35.6%
14,CCOc1ccc(NC(=O)C2CC(=O)N=C(N)S2)cc1 (stereo not drawn),-2.4%
15,O=C(CCCn1c(=O)oc2ccccc21)Nc1cccnc1,-30.9%
16,CCN(CCCNC(=O)C1CCN(S(=O)(=O)c2cnc[nH]2)CC1)c1ccccc1,81.8% (active)
17,COc1ccc2c(c1)CCc1c(C(=O)Nc3c(C)n(C)n(-c4ccccc4)c3=O)noc1-2,14%
18,CCCCNC(=O)CSc1nnc(-c2ccco2)n1C,44.2%
19,COc1ccc(C(=S)Nc2ccccc2)cc1,15%
20,O=S(=O)(N/N=C\c1cccn1-c1ccccc1)c1ccc2ccccc2c1,-71.5%
21,CC12CCC(C(=O)N3CCN(c4ncccn4)CC3)(c3nc4ccccc4nc31)C2(C)C (stereo not drawn),51.5% (active)

row,SMILES,inhibition
1,COC(=O)c1ccc(NC(=O)C(C)N2C(=O)c3ccccc3C2=O)cc1 (stereo not drawn),26.7%
2,Cc1ccccc1Nc1nc(N)nc(CN2CCN(c3ccccn3)CC2)n1,23.8%
3,COc1ccc(S(=O)(=O)Nc2ccc(S(=O)(=O)N3CCCCC3)cc2)cc1OC,93.3% (active)
4,CCOC(=O)c1c(C)[nH]c(C(=O)COc2ccc3c(c2)OCO3)c1C,93% (active)
5,Cc1cccc(N2C(=O)c3cccnc3C2=O)c1,3.1%
6,CCOC(=O)N1CCN(Cc2oc(CO)cc(=O)c2O)CC1,-4.5%
7,CC(=O)N1CCCc2cc(S(=O)(=O)CCC(=O)N3CCN(c4ccccc4)CC3)ccc21,-45.2%
8,CSc1nc2ccc(S(=O)(=O)N3CCc4ccccc43)cc2s1,15.3%
9,COCc1cc(C)nc2sc(C(=O)NC3CCCCC3)c(N)c12,4.7%
10,Cn1cccc1Cc1nnc(SCC(=O)NCCc2ccccc2)n1-c1ccc(F)cc1,48.3%
11,Cc1cccc(NC(=O)CN2CCCN(S(=O)(=O)c3ccc(Br)s3)CC2)c1,11.6%
12,O=C(CSc1nnc(-c2c[nH]c3ccccc23)o1)c1ccccc1,18.1%
13,COc1ccc(C)cc1S(=O)(=O)NC1CCCCC1,22.8%
14,Cc1nnc(SCCCn2c(N3CCCCC3)nc3c2c(=O)[nH]c(=O)n3C)s1,59.5% (active)
15,CC(CNC(=O)c1ccc(Br)o1)NC(=O)c1ccc(Br)o1 (stereo not drawn),25.6%
16,COc1c(C)cccc1C(=O)Nc1cc(Cl)ccc1N1CCOCC1,26.5%
17,CCCCCCCCOC1OC(CO)C(O)C(O)C1NC(C)=O (stereo not drawn),-2.6%
18,CCOC(=O)Nc1ccc2c(c1)N(C(=O)CCN1CCN(CCO)CC1)c1ccccc1CC2,-14%
19,O=C(/C(=N\O)n1cncn1)c1ccc(Br)cc1Br,34.9%
20,Cc1nc(NC(CC(C)C)C(=O)O)c2nc(C)oc2n1 (stereo not drawn),15.1%
21,O=C1CN(C(=O)COC(=O)C2CC(=O)N(Cc3ccco3)C2)c2ccccc2N1 (stereo not drawn),-13.2%

row,SMILES,inhibition
1,COc1c(Cl)cc(C(=O)Nc2ccc(Cl)cn2)cc1Cl,-12.2%
2,CC(C)(C)OC(=O)c1c(N)n(CCCN2CCCC2=O)c2nc3ccccc3nc12,-1.7%
3,Cc1ccc(SCC(=O)NC(=O)NCc2ccco2)c(C)c1,30%
4,CCOc1ccc(Nc2nc(Cc3nnc(SCC(=O)c4ccc(C)cc4)o3)cs2)cc1,83.7% (active)
5,CCn1nc(C(=O)OCC(=O)N2c3ccccc3CC2C)c2ccccc2c1=O (stereo not drawn),80.7% (active)
6,COc1ccc(CC(=O)Nc2nc3n(n2)C(c2ccccc2)CC(=O)N3)cc1OC (stereo not drawn),-5.5%
7,CCOC(=O)c1c(C)[nH]c(C(=O)NCc2ccccc2OC)c1C,78.3% (active)
8,COc1ccc(NC(=O)Nc2ccc3nsnc3c2)cc1,23.7%
9,C=CCn1c(Oc2ccc(C(=O)OC)cc2)nc2c1c(=O)n(C)c(=O)n2C,8.4%
10,CCC(C)OC(=O)C(C)Oc1ccc(-c2ccccc2)cc1 (stereo not drawn),79.9% (active)
11,COc1ccc(S(=O)(=O)NCc2ccc(C(=O)N(C)Cc3ccco3)cc2)cc1,63.2% (active)
12,COC(CCN(C)C)(c1ccccc1)c1ccccc1,-2.1%
13,O=C(CN1CCN(CC(=O)Nc2ccc3c(c2)OCO3)CC1)Nc1ccc(F)cc1,33.1%
14,COCCOC(=O)C1=C(C)N=c2s/c(=C\c3cccs3)c(=O)n2C1c1cccs1 (stereo not drawn),41.5%
15,CC(C)C(c1nnnn1CCc1ccccc1)N1CCN(C(=O)c2ccco2)CC1 (stereo not drawn),27.7%
16,COc1ccc(CC(=O)Nc2sc(Cc3ccccc3)c(C)c2C(N)=O)cc1,20.4%
17,O=C1CC(c2ccccc2)C(=O)N1c1cccc(O)c1 (stereo not drawn),45%
18,COc1ccccc1C(=O)Nc1nc2nc(-c3ccccc3)cc(=O)n2[nH]1,42%
19,CCOC(=O)CNC(=O)c1nn(-c2cccc(OC)c2)c(=O)c2ccccc12,29.6%
20,CSc1nnc2c(n1)OC(c1cn(C)c3ccccc13)N(C(C)=O)c1ccccc1-2 (stereo not drawn),1.6%
21,CCN(Cc1ccncc1)C(=O)c1cccc(S(=O)(=O)N2CCOCC2)c1,94.8% (active)
